Measured values from PubChem BioAssay AID1508600 (Functional Genomics Laboratory (NCATS/FGL), 2020).
In all, about 53,000 sequences went through this assay and about 3,700 (7%) were called active.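 How the source made its calls: active means gene knockdowns whose robust z-score for IL-1 alpha signal is at least 2 or at most -2, so actives lie on both sides; inactive means the rest.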 The sample as a whole holds a higher share of actives than the screen did.

Experiment: Components of the Cytosolic LPS Sensing Pathway: Gene Identification via Genome-wide siRNA Screen;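 further: robust z of the log signal after scaling to non-targeting control siRNA wells of the plate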
Conditions: RAW264.7 macrophages, IL-1a HTRF, actives lie on both sides, screened at 100 nM (by protocol), cells primed 5 h with Pam3CSK4 first
Outline: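 Mouse macrophage line RAW264.7 is transfected with siRNA (100 nM final), grown 48h, primed with TLR ligand Pam3CSK4 5 h and given intracellular LipidA 24 h. IL-1a in supernatant is read by HTRF and viability by luminescence.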

Sequence	z-score
GGUAGUGAUCCUCAAAAAATT against Myc	1.84 (inactive)
GGAGCGAUUCACAAAUUACTT against Tapt1	3.05 (active)
CCUCAUUUAGAUGUCUUGATT against Ran	-0.0987 (inactive)
GGGUGAAAAGCAUUUCUGUTT against Actrt3	0.583 (inactive)
GGAUUCUGCUAGCAGUUCATT against Csn1s2a	-0.477 (inactive)
GCACAGUUGGCAACCUUUATT against S100a9	-0.029 (inactive)
GCUAAUAGCCUGCCUAAGGTT against Plekhj1	1.35 (inactive)
GGCAAGGAUAAGACAGUAGTT against Hs3st3b1	-0.354 (inactive)
CGGUGAAAGACUUCAGUAUTT against Ppfibp1	0.578 (inactive)
GCAGAUUUUGACUAAAGGATT against Sbds	-0.747 (inactive)
GCAGCAUGGCAAAACCACATT against Zbtb12	-0.265 (inactive)
GGGUUUUCUUGUGUGAAAATT against Pomp	-2.93 (active)
GCCUAGACCUAAGCAUAGCTT against Prpmp5	0.228 (inactive)
GGAAAUAGAAGACCAGUUUTT against Srsf3	-1.43 (inactive)
GUGGUUGAACGGGAAUUUGTT against Gm11487	0.542 (inactive)
GGACAUAGAUCUACCUGAATT against Ctsb	-1.48 (inactive)
GCGGAGGAGUUUUCUUCGATT against Susd4	0.93 (inactive)
CCCACUUGUCUACAGCCUATT against Olfr1505	-2.65 (active)
GGAGAAAAGAGGCUUCCAGTT against Lad1	0.754 (inactive)
GGAGCAUCCUGGCAAACAGTT against Slc51b	-1.32 (inactive)
GCUCUGUUAAGGAAGAACATT against Safb2	2.02 (active)
CCUCUUGGUUAAAUAAUGUTT against Rnf103	-1.9 (inactive)
GGAUCUUUCGUGUGGAAAATT against Atf7ip	0.87 (inactive)

Sequence	z-score
GGCGGAAAUCUUGAGCAAATT against Slc28a2	4.39 (active)
GGAUCCCAAGUUCAAAGCCTT against Rfxap	2.07 (active)
GGAGAACAGUCUUGAGAAATT against Crisp3	-0.712 (inactive)
GGCAUUAAUAUGUCUGACUTT against Tada1	-0.0627 (inactive)
CGGGAAGAAGUUCAUAAAUTT against Topbp1	0.36 (inactive)
GCUCCUAAUGGAAAGAACGTT against Pla2g4d	0.0914 (inactive)
GGAGAGAAUCAGAGAGAACTT against Akr1c18	0.276 (inactive)
GGGAAAGUUUUGUUCUGUATT against Ezr	0.31 (inactive)
GGAAAAGCAGACUUGCACCTT against Npm2	0.228 (inactive)
GGGAUGUGAAAUGCACCUUTT against Rftn1	-1.03 (inactive)
GACGAAUAUCAUCUCACACTT against Olfr875	0.901 (inactive)
GGCGCAGUAUCACAGUCUUTT against Tle1	1.02 (inactive)
GGACAGCUACCUCAUCCAUTT against Lpcat3	2.08 (active)
GGGUAUUAAGCAGGGAUCGTT against 1810009A15Rik	1.11 (inactive)
GGUUGUUUAUACCUGUGAUTT against Cfh	-0.292 (inactive)
UAGUCAUCUUCACUCUCCUTT against Olfr1249	-0.907 (inactive)
GGCGCACACUUUCACCUAATT against Tmem170	0.194 (inactive)
GGUACAGUUACGGUCAAAUTT against Zfp952	0.739 (inactive)
GCACCCUAGAGGUAAAAGATT against Taf12	-2.95 (active)
CCACUUUCUAGAAAUCCUATT against Tmem41a	-2.14 (active)
CCAUUAUUGGCCCAUGCUCTT against Babam1	-2.75 (active)
GCCUGAAAUCAACUCCACCTT against F2	2.21 (active)
GCUUGUCAAGUUUGUGAGCTT against Sec14l4	-0.0652 (inactive)

Sequence	z-score
GUUAACCCUGAGCCUAAACTT against Spata3	0.356 (inactive)
CAUCUUUCAUCAAAUAACUTT against Krtap31-2	2.49 (active)
GGCAAAAUGAUCUGCUUUCTT against Trim69	-0.125 (inactive)
CCCGAAUUGACAACAUCGUTT against Olfr855	0.566 (inactive)
GGUCAGUUGAGAUGUUUUUTT against Pag1	0.346 (inactive)
CGCGAGGAAGUCGAGGUAUTT against Pax2	1.17 (inactive)
GGACAACAUUAUAGGAAAGTT against Neu3	2.36 (active)
CCAAACCUAUUCUGAGAUGTT against Klrg2	-0.0403 (inactive)
CCUGUUAAACAGGACUAGUTT against Tmem263	-1.51 (inactive)
GGAUUUUUAGUGUUUGACATT against Rab39	-1.52 (inactive)
GGAUCUCUUUGUUAAUGGUTT against Mall	0.715 (inactive)
CGGACUCACAGAGCUAAGATT against Tnp2	1.56 (inactive)
CCCAAUACAUGAGCUUCUGTT against Ch25h	-0.209 (inactive)
CCUAAUUUGAUCCUUCGAATT against Zfp672	-0.947 (inactive)
GCCACGUCUGAACACUUCATT against Vamp8	0.873 (inactive)
GGAGUAUGAUAAUGAACCATT against Areg	-0.0698 (inactive)
GGAAUUUCAUGGCAAGGGUTT against Fmc1	0.652 (inactive)
GGUUAGCCAGCUGAAUCAATT against Cxxc4	1.89 (inactive)
GCCGACCACAGUACAAGACTT against Bivm	1.08 (inactive)
CGGCAAUGUGACUAACAUCTT against Nrros	0.76 (inactive)
CGGAUAUCCACAAAUAUCGTT against Atp1b3	0.508 (inactive)
GGAAGUCUAGGUAAAAAAGTT against Samsn1	-0.994 (inactive)
GCUGGAAUAUCAUUUCCCATT against Pdpk1	-1.01 (inactive)
